Measured values from the supplement of paper PMC4954754.
± gives the uncertainty stated by the source.

test system: HEK293T-Rex ERSE-FLuc; assay: ERSE-FLuc reporter activation, triplicate confirmation, relative to 500 nM thapsigargin (% of thapsigargin); higher = stronger ATF6/ERSE reporter activation; details: 6.8 µM; 18 h; screen: confirmation
Procedure: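 HEK293T-Rex cells stably expressing the ERSE-firefly luciferase (BiP promoter, ATF6-preferring) or XBP1-splicing Renilla luciferase (IRE1/XBP1s) reporter, 1536-well plates, compound at 6.8 µM for 18 hr at 37 °C; luminescence read […] and expressed as % activation = 100*(compound - median DMSO)/(median 500 nM thapsigargin - median DMSO). Primary screen was single-pass; confirmation screen in triplicate (mean ± SD).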

SMILES | ERSE-FLuc reporter activation
COc1ccc(NC(=O)/C(Cl)=C\c2ccccc2)cc1 | 28.6 ± 2.2
C=CCNC(=O)c1sc2nc3cc(C)c(C)cc3cc2c1N | 30.2 ± 5.3
COc1ccc(/C=C(\C#N)c2nc3ccccc3n2C)cc1 | 38.1 ± 7.2
COc1ccc(/C=C/c2ccc3cccc(OC(C)=O)c3n2)cc1OC(C)=O | 39.7 ± 5.5
Cc1ccc(/C=C(\C#N)C(=O)Nc2cccc(Cl)c2)o1 | 26.2 ± 10
CCOc1ccc(NC(=O)c2ccc3c(c2)OCO3)c([N+](=O)[O-])c1 | 30.1 ± 1.8
O=C1N/C(=C/c2ccc(O)cc2)C(=O)N1Cc1ccc(Br)cc1 | 37.1 ± 3.6
O=C(Nc1ccccc1O)c1cc2ccccc2o1 | 33 ± 7.3
O=C(/C=C/c1ccccc1)Nc1ccc(Br)cn1 | 27.6 ± 6.8
CCn1c(/C(C#N)=C/c2ccc(OC)cc2)nc2ccccc21 | 27.2 ± 7.1
CC(C)NC(=O)c1cc(-c2ccc(O)cc2)on1 | 25.8 ± 3
Cc1ccc(Nc2nc(N)c3ccccc3n2)cc1Cl | 34.8 ± 5.8
O=c1/c(=C/c2ccc(O)c(O)c2)sc2nc3ccccc3n12 | 37.5 ± 3.7
COc1cccc(C(=O)Nc2nc3ccc(C)cc3s2)c1 | 32.2 ± 7.2
COc1ccc(C2C=C3Oc4ccccc4N=C3NN2)cc1 (stereo not given) | 29 ± 3.5
COc1ccccc1OCC(=O)Nc1cc(C)ccc1O | 33.1 ± 6.4
COc1cccc(C(=O)/C=C/Nc2cc(C)ccc2O)c1 | 116 ± 7.9
OCCNc1nc(Nc2ccc(Cl)cc2)nc2ccccc12 | 67.9 ± 10
CCCCNc1ncnc2c1cnn2-c1ccc(Cl)cc1 | 30.3 ± 4.6
Oc1ccc(-c2csc(-c3cccnc3)n2)cc1O | 29.3 ± 1.4

SMILES | ERSE-FLuc reporter activation
CN(C)c1ccc(/C=N/NC(=O)c2cccc(Br)c2)cc1 | 26.5 ± 2.7
COC(=O)c1c(NC(=O)CCl)sc(C(=O)Nc2cccc([N+](=O)[O-])c2)c1C | 37.6 ± 7.8
COc1ccc(/C=C(\C#N)c2nc(-c3ccco3)cs2)cc1O | 35.1 ± 3.9
Nc1c(C(=O)Nc2ccccc2)sc2nc3c(cc12)CCCCC3 | 35.6 ± 5.3
O=C1/C(=C/c2ccc(O)c(O)c2)Oc2cc(O)ccc21 | 26.9 ± 5.9
O=C1N/C(=C\c2ccc(O)cc2)C(O)=C1C=NCc1ccccc1 | 27.6 ± 6.4
O=C(CC(=O)Nc1ccc2nc3n(c(=O)c2c1)CCCCC3)NCc1ccco1 | 28 ± 11
N#C/C(=C/c1ccc(O)c(O)c1)c1nc2ccccc2s1 | 51.2 ± 8.1
O=C(NCCc1ccccc1)c1cc(-c2cccs2)on1 | 34.5 ± 3.6
Nc1ccc2nc(-c3cc(Cl)c(N)c(Cl)c3)[nH]c2c1 | 35.6 ± 10
O=[N+]([O-])c1ccc2nc(/C=C/c3ccccc3)[nH]c2c1 | 25.2 ± 1.7
N#C/C(=C/c1ccc(O)c(O)c1)c1nc2ccccc2[nH]1 | 29.7 ± 1.1
Cc1ccc(C(=O)Nc2ccccc2N)cc1 | 56.8 ± 4.5
COc1cccc(C2=NOC(C(=O)Nc3cc(C)ccc3O)C2)c1 (stereo not given) | 30.3 ± 8.3
Cc1ccc(O)c(NC(=S)NC(=O)/C=C/c2ccco2)c1 | 27 ± 5.2
CCN1C(=O)/C(=C\c2ccc(O)cc2O)SC1=S | 36.3 ± 8.3
Cc1cc(C)nc(Nc2nc(-c3ccc(O)c(O)c3)cs2)n1 | 47.4 ± 6.5
N/C(=N\N=C\c1ccc(O)c(O)c1)c1nonc1N | 71.1 ± 7.1
COc1ccc(/C=N/c2sc3c(c2C(N)=O)CCCC3)cc1 | 26.4 ± 4.8
N#Cc1c(NC(=O)c2cccc(F)c2)sc2c1CCC2 | 25.9 ± 3.9
